# Measured values reported in the supplement of paper PMC4723716.
# Several values for one entry are separate records, joined by “and”; a condition that tells them apart may be missing. Identical values can stand only once. ± gives the uncertainty stated by the source. Whole data set: some 9,900 compounds, median “viability index relative to DMSO control” near 1, cut for the lowest 2% near 0.85. What follows is part of a selection rich in the lowest values, with near analogues and random picks from the rest.
# Test system: Plasmodium falciparum NF54 stage V gametocytes
# Assay: viability index relative to DMSO control (fraction); higher = less gametocyte killing
# Details: 2.5 µM, incubation time: 72 h
# Method in brief: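 P. falciparum NF54 stage V gametocytes in serum-free screening medium (0.75% gametocytemia, 1.25% hematocrit, 10 µl) were incubated with compound at 2.5 µM in 1,536-well plates for 72 hr at 37°C under low oxygen. Then 3 µl of 2.5 µM MitoTracker Red CMXRos plus 0.13% saponin was added for one to two hours. One field per well was imaged, 20–70 µm2 red particles were counted, and the viability index was the count divided by the plate mean of DMSO wells.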
# [1] = library set: Broad Institute DOS
Compound,viability index [1],viability index (library set: Broad Institute Blood Stage)
O=S(=O)(c1ccccc1)N1CCCCN2[C@H](CO)[C@@H](c3ccc(C#CC4CCCC4)cc3)[C@@H]2C1,1.01 ± 0.026,
N#C[C@H]1[C@H](c2ccccc2C2=CCCCC2)[C@@H](CO)N1S(=O)(=O)c1ccccc1,0.757 ± 0.1,
CC(C)NC(=O)Nc1ccc2c(c1)C(=O)N(C)[C@H]1CC[C@H](CC(=O)NCc3ccc(F)cc3)O[C@H]1CO2,0.919 ± 0.034,
COc1ccc(C#Cc2cccc(-c3nc(C(=O)N4CCN(Cc5ccccc5)CC4)cc4c3[C@@H](CCO)N(S(=O)C(C)(C)C)C4)c2)cc1OC (some centres undefined),0.826 ± 0.14,
O=C(C[C@@H]1C=C[C@@H](NC(=O)C2CCC2)[C@@H](CO)O1)NC1CCCCC1,1.16 ± 0.096,
C[C@@H]1CCCCO[C@@H](CN(C)C(=O)CCC(F)(F)F)[C@H](C)CN([C@@H](C)CO)C(=O)c2cc(NC(=O)C3CCCCC3)ccc2O1,1.13 ± 0.072,
CCS(=O)(=O)N1CC[C@@]2(CC1)CN([C@@H](CO)c1[nH]c3cc(OC)ccc3c21)S(=O)(=O)c1ccc(C)cc1,0.934 ± 0.052,
COc1ccc2c3c([nH]c2c1)[C@@H](CO)N(C[C@]31CCN(Cc2ccccc2Cl)CC1)S(=O)(=O)c1cn(C)cn1,0.955 ± 0.018,
COc1ccc2c3c([nH]c2c1)[C@H](CO)N(C[C@]31CCN(CC1)C(=O)Cc1cccnc1)S(=O)(=O)c1ccc(C)cc1,0.75 ± 0.079,
NCC[C@H]1CC[C@H](NS(=O)(=O)c2ccc(Cl)cc2)[C@H](CO)O1,0.803 and 1.11,
COc1ccc2c3c([nH]c2c1)[C@@H](CO)N(C[C@]31CCN(CC1)C(=O)Nc1ccccc1)S(C)(=O)=O,0.99 ± 0.15,
COc1ccccc1S(=O)(=O)N1[C@@H]2CNC[C@H]1[C@@H]2c1ccc(-c2ccncc2)cc1,1.06 ± 0.032,
CC(C)CC#Cc1ccc([C@H]2[C@H]3CN(C(=O)Nc4ccccc4)CCCCN3[C@H]2CO)cc1,0.99 ± 0.061,
COc1ccc(S(=O)(=O)N(C)C[C@@H]2OCCCC[C@H](C)Oc3ccc(NC(=O)Cc4ccccc4)cc3C(=O)N([C@@H](C)CO)C[C@H]2C)cc1,0.911 ± 0.17,
CN(C)CC(=O)N1[C@H](C#N)[C@H](c2ccccc2-c2ccccc2F)[C@@H]1CO,1.1 ± 0.066,
C[C@H](CO)N1C[C@H](C)[C@H](CN(C)Cc2ccc3c(c2)OCO3)Oc2ncc(-c3cccc(C(F)(F)F)c3)cc2C1=O,0.976 ± 0.025,
CN(C)C(=O)c1ccc(-c2ccc([C@@H]3[C@@H]4CN(Cc5ccc6c(c5)OCO6)C[C@H]3N4)cc2)cc1,1.05 ± 0.098,
COc1ccccc1NC(=O)N1C[C@@H](O)COC[C@H]2O[C@H](CC(=O)N3CCC(Cc4ccccc4)CC3)CC[C@@H]21,1 ± 0.15,
COc1ccccc1CN1CC[C@@H]2[C@H]1c1cc(C3=CCCCC3)ccc1N[C@@H]2CO,0.8126 ± 0.0046,
CN(C)CC(=O)N1C[C@@H]2N[C@H](C1)[C@@H]2c1ccc(C2=CCCCC2)cc1,0.898 ± 0.013,
COCC#Cc1ccc([C@@H]2[C@@H](CO)N3CCCCN(C(=O)NC4CCCC4)C[C@@H]23)cc1,1.01 ± 0.02,
Cc1cccc(-c2ccc([C@H]3[C@@H]4CN(Cc5cccc(F)c5)C[C@H]3N4)cc2)c1,1.053 ± 0.0043,

Compound,viability index [1],viability index (library set: Broad Institute Blood Stage)
C[C@@H]1CCCCO[C@H](CN(C)Cc2ccc(C(=O)O)cc2)[C@@H](C)CN([C@@H](C)CO)C(=O)c2cc(N(C)C)ccc2O1,1.07 ± 0.11,
COc1cccc(S(=O)(=O)N(C)C[C@@H]2Oc3ncc(C#Cc4ccc(OC)c(OC)c4)cc3C(=O)N([C@H](C)CO)C[C@@H]2C)c1,,1.01 ± 0.04
CN(C)C(=O)c1cccc(-c2ccc3c(c2)[C@H]2[C@H](CCN2C(=O)c2cnccn2)[C@H](CO)N3)c1,1.1 ± 0.035,
COc1ccc(NC(=O)Nc2cccc3c2O[C@@H](CN(C)Cc2ccc(C(=O)O)cc2)[C@H](C)CN([C@@H](C)CO)C3=O)cc1,0.978 ± 0.065,
O=C(Nc1ccc(F)cc1)N1CC(=O)N2[C@H](CO)[C@H](c3ccc(C#Cc4cccnc4)cc3)[C@H]2C1,1.1 ± 0.086,
Cc1ccc(S(=O)(=O)N(C)C[C@@H]2Oc3cc(C#CC4CCCC4)ccc3S(=O)(=O)N([C@@H](C)CO)C[C@H]2C)cc1,0.648 ± 0.17,
O=C(C[C@@H]1CC[C@@H](NS(=O)(=O)c2ccc(F)cc2)[C@H](CO)O1)N1CCN(c2ccccc2)CC1,1.05 ± 0.087,
NCC[C@@H]1CC[C@@H](NS(=O)(=O)c2ccc(Cl)cc2)[C@@H](CO)O1,1.02 and 1.13,
C[C@H](CO)N1C[C@H](C)[C@H](CN(C)C(=O)NC2CCCCC2)Oc2ncc(-c3cccc(F)c3)cc2C1=O,1.01 ± 0.084,
Cc1ccc(S(=O)(=O)N(C)C[C@H]2Oc3cc(C#CC4CCCC4)ccc3S(=O)(=O)N([C@H](C)CO)C[C@H]2C)cc1,0.8771 ± 0.0037,
CC(C)C#Cc1ccc([C@@H]2[C@@H](CO)N(C(=O)c3cccc(F)c3)[C@H]2C#N)cc1,1.17 ± 0.073,
CS(=O)(=O)N1C[C@@H]2N[C@H](C1)[C@@H]2c1ccc(-c2ccccc2)cc1,0.706 ± 0.03,
COc1ccc(S(=O)(=O)Nc2ccc3c(c2)CC(=O)N([C@H](C)CO)C[C@H](C)[C@H](CN(C)Cc2ccc(C(=O)Nc4ccccc4N)cc2)O3)cc1,0.766 ± 0.044,
CO[C@@H]1CN(C)C(=O)c2cc(NC(=O)Nc3cccc(Cl)c3)ccc2OC[C@@H](C)N(C(=O)Nc2c(C)noc2C)C[C@H]1C,1.052 ± 0.0092,
COc1ccc2c3c([nH]c2c1)[C@@H](CO)N(Cc1ccc(Cl)cc1)C[C@]31CN(C1)S(C)(=O)=O,0.931 ± 0.095,
Cc1noc(C)c1NC(=O)Nc1ccc2c(c1)C(=O)N([C@@H](C)CO)C[C@@H](C)[C@@H](CN(C)Cc1ccc3c(c1)OCO3)OCCCC[C@@H](C)O2,1.15 ± 0.058,
O=C(C[C@H]1CC[C@H]2[C@@H](COC[C@@H](O)CN2S(=O)(=O)c2ccc(F)cc2)O1)NCCN1CCCCC1,1.01 ± 0.12,
OC[C@H]1[C@@H](c2ccc(C3=CCCC3)cc2)[C@@H]2CN(Cc3ccncc3)CCCCN12,0.845 ± 0.14,
C[C@@H]1CN([C@@H](C)CO)C(=O)c2c(c3ccccc3n2C)-c2ccccc2CO[C@H]1CN(C)S(=O)(=O)c1ccc([N+](=O)[O-])cc1,0.93 ± 0.086,
COc1ccc(S(=O)(=O)N(C)C[C@@H]2Oc3c(NC(=O)c4nc5ccccc5s4)cccc3C(=O)N([C@H](C)CO)C[C@@H]2C)cc1,0.951 ± 0.047,
CCS(=O)(=O)Nc1ccc2c(c1)C(=O)N(C)[C@@H]1CC[C@H](CC(=O)NCc3ccc(OC)cc3)O[C@H]1CO2,1.01 ± 0.078,
